p53ts 39C kill: qHTS Screen for Compounds that Selectively Target Cancer Cells with p53 Mutations: Cytotoxicity of p53ts Cells at the Nonpermissive Temperature; Potency, µM (series often up to 46.1 µM), without a hit: at the highest dose activity change, negative = cell killing, most hits filed as cytotoxic; AID 902, 2007; H1299-p53A138V viability at 39C, ATP luminescence, 24 h; 1.5% of 130,000 active; also: % is scaled to controls: 0 for no effect and ±100 for the full control effect; nearly all actives have a fitted effect of over 55% in size
Luciferase inh: qHTS Assay for Inhibitors of Firefly Luciferase | Luciferin 4-monooxygenase (Photinus pyralis), P08659 | purified firefly luciferase, luminescence, 8 min | Potency, µM (series often up to 57.1 µM), for the others: at the highest dose activity change, negative = inhibition, most hits filed as inhibitors | 2.2% of 72,000 active | AID 411, 2009; also: % is scaled to controls: 0 for no effect and ±100 for the full control effect; nearly all actives have a fitted effect of over 40% in size
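qHTS concentration-response profiling: light output of P. pyralis luciferase with luciferin and 10 uM ATP, imidazole buffer pH 7.2. Read by luminescence after 8-min room-temperature incubation.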
Casp1 inh: qHTS Assay for Allosteric/Competitive Inhibitors of Caspase-1 | P29466 | Caspase-1 enzyme, Ac-WEHD-AFC fluorogenic rate | Potency, µM (highest dose often 57.5 µM), inactives show at the top dose activity change, negative = inhibition, actives largely listed as inhibitors | 0.03% of 75,000 active | AID 900, 2007;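 also: plate controls were vehicle for no effect and no substrate for full effect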
IkB signaling: IkB Signaling; 0.04% of 110,000 active; Potency, µM (highest dose often 57.1 µM), without a hit: top-dose IkBa stabilization activation; ABC-DLBCL IkBa-CBG/CBR dual luciferase ratio, 4 h; response scale: scaled: untreated 0%, proteasome inhibitor 100%; AID 445, 2006; active = well fitted curve in the direction sought with a large enough effect in the signal ratio, not every such curve was filed as active; inconclusive = small, poorly fitted or top-dose-only effect, or a change in a side signal; the % refers to the signal ratio;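 also: the direction sought is a rising ratio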
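Luminescence ratio of IκBα-fused green versus native red beetle luciferase in OCI-Ly3 cells, 4 h post-doxycycline with compound; red signal alone, scaled from basal (0%) to zero light (-100%), flagged nonspecific or cytotoxic effects.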
p53ts 32C kill: qHTS Screen for Compounds that Selectively Target Cancer Cells with p53 Mutations: Cytotoxicity of p53ts Cells at the Permissive Temperature | H1299-p53A138V at 32C, ATP luminescence viability, 24 h | Potency, µM (titrated, usually from 46.1 µM), for the others: top-dose activity change, negative = cytotoxicity, most hits filed as cytotoxic | 0.93% of 130,000 active;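 also: 0% = DMSO and -100% = full killing by reference compound; nearly all actives have a fitted effect of over 55% in size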
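H1299-p53 A138V cells (temperature-sensitive p53) exposed 24 h to up to 46 uM compound at 32C, where p53 is wild-type in conformation. Viability read as ATP luminescence and normalised to DMSO and 100 uM tamoxifen. AC50 fitted with the Hill equation.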
Casp7 inh: qHTS Assay for Allosteric/Competitive Inhibitors of Caspase-7; P55210; recombinant caspase-7, Ac-DEVD-AFC fluorescence rate; Potency, µM (titrated, usually from 57.5 µM), for inactives: at the top dose activity change, negative = inhibition, actives largely listed as inhibitors; 0.02% of 75,000 active; AID 889, 2007; active = well fitted inhibition curve with a large enough effect in the main read-out, with a control signal flat, not every such curve was filed as active; inconclusive = small, poorly fitted or top-dose-only effect, or a change in a side signal; also: % of control where 0% means no effect
* = called active by the depositor; [ ] = remark or other dose. Shown are actives, neighbours in structure and some others; about 2.5% of the full set was active somewhere. Unless noted, calls follow the shape of the dose curve; as a rule, active = well fitted curve in the direction sought with a large enough effect; inconclusive = small, poorly fitted or top-dose-only effect, or another doubt; inactive = no such curve, though single readings can be large; an effect the other way counts as inactive or inconclusive. Potency is read from the fitted curve at half-maximal effect.

What do the screens show for `COc1ccc(-c2nc3nc(C)cc(Nc4cccc(C(F)(F)F)c4)n3n2)cc1`?
p53ts 39C kill: -19.3%; IkB signaling: 0.5%; p53ts 32C kill: 9.6%

How did COc1ccc(-c2nc(CNS(=O)(=O)c3ccc(F)cc3)cs2)cc1 do in these assays?
p53ts 39C kill: inconclusive; IkB signaling: -0.5%; p53ts 32C kill: 1.9%

How did Cc1cc(C(=O)Nc2ccc3c(c2)OCCO3)co1 do in these assays?
p53ts 39C kill: 15.8µM*; Casp1 inh: -1.3%; p53ts 32C kill: 10µM*; Casp7 inh: -0.2%

Results for CCc1ccc(NC(=O)Cn2cc(S(=O)(=O)c3ccc(F)cc3)c(=O)c3cc(OC)ccc32)cc1 ?
p53ts 39C kill: 12.6µM*; IkB signaling: 9.5%; p53ts 32C kill: inconclusive

Results for CCCn1c(C)cc(C(=O)CN2C(=O)c3ccccc3C2=O)c1C ?
p53ts 39C kill: -23.8%; Luciferase inh: 15.8µM*; Casp1 inh: 1.5%; IkB signaling: -0.3%; p53ts 32C kill: -20.1%; Casp7 inh: 1.1%

Results for COc1ccc(NC(=O)Cn2c(SCc3ccc(C)cc3)nc3cccnc32)cc1OC ?
p53ts 32C kill: 3.16µM*

Results for CCN(Cc1ccccc1)S(=O)(=O)c1cc(C(=O)Nc2cc(Cl)cc(Cl)c2)ccc1F ?
p53ts 39C kill: -1.7%; IkB signaling: inconclusive; p53ts 32C kill: 20.7%

How did COc1ccccc1N1CCN(C(=O)CSc2ncccc2-c2nc3ccccc3[nH]2)CC1 do in these assays?
p53ts 39C kill: -19.1%; Luciferase inh: inconclusive; Casp1 inh: -10.8%; IkB signaling: inconclusive; p53ts 32C kill: -29.3%; Casp7 inh: -11.4%

What do the screens show for `COc1ccc(-c2noc(Cn3c(=O)c4ccccc4n(CC(=O)Nc4cccc(C(F)(F)F)c4)c3=O)n2)cc1`?
p53ts 39C kill: 30.9%; IkB signaling: inconclusive; p53ts 32C kill: -3.0%

Results for O=C(CCN1C(=O)c2ccccc2C1=O)Nc1ccc(-c2cn3ccsc3n2)cc1 ?
p53ts 39C kill: inconclusive; Luciferase inh: -13.8%; Casp1 inh: 1.7%; IkB signaling: -0.7%; p53ts 32C kill: -15.4%; Casp7 inh: -2.1%

How did Oc1ccc(Nc2nc(-c3ccc(Cl)cc3)cs2)cc1 do in these assays?
p53ts 39C kill: 9.2%; Casp1 inh: -1.3%; p53ts 32C kill: -1.1%; Casp7 inh: -4.2%

Results for COc1ccc(C(=O)Nc2cc(C)on2)cc1 ?
p53ts 39C kill: 6.31µM*; Luciferase inh: 10µM*; Casp1 inh: -2.2%; IkB signaling: 3.2%; p53ts 32C kill: 7.94µM*; Casp7 inh: -0.6%

How did Cc1oc(-c2ccc3c(c2)OCCO3)cc1C(=O)O do in these assays?
p53ts 39C kill: inconclusive; Luciferase inh: -19.1%; Casp1 inh: -2.8%; IkB signaling: inconclusive; p53ts 32C kill: 20µM*; Casp7 inh: -4.2%

How did COc1ccc(NC(=O)c2c(C)oc3ccc(O)c(CN4CCCCCC4)c23)cc1Cl do in these assays?
p53ts 39C kill: 12.6µM*; IkB signaling: inconclusive; p53ts 32C kill: -13.6%

Results for Oc1c(Br)cc(Br)c2cccnc12 ?
p53ts 39C kill: 7.94µM*; Casp1 inh: -5.5%; p53ts 32C kill: inconclusive; Casp7 inh: -0.4%

Results for CC(=O)[C@H]1[C@H]2[C@H](C(=O)[C@@H]3OC[C@H]2O3)[C@@H]2c3ccccc3C=CN12 ?
Luciferase inh: -13.1%[11.4 µM]; IkB signaling: 2.6%[11.4 µM]

What do the screens show for `Cc1ccc(S(=O)(=O)NC(CC(=O)O)c2ccccc2)cc1` (configuration not stated)?
p53ts 39C kill: 10.2%; Luciferase inh: 1.6%; Casp1 inh: -6.3%; IkB signaling: 2.2%; p53ts 32C kill: -6.5%; Casp7 inh: -4.7%

What do the screens show for `CC1CCCCN1c1nc(-c2ccc(C(C)(C)C)cc2)nc2ccccc12` (configuration not stated)?
p53ts 39C kill: 10µM*; IkB signaling: 8.2%; p53ts 32C kill: 10µM*

How did COc1cc(/C=C/C(=O)O)cc(OC)c1OC do in these assays?
p53ts 39C kill: 2.1%; Casp1 inh: 0.8%; p53ts 32C kill: -7.2%; Casp7 inh: 1.1%

Results for O=C(COc1ccc2c(c1)CCC2)N1CCc2ccccc21 ?
p53ts 39C kill: inconclusive; Luciferase inh: 25.1µM*; Casp1 inh: -1.7%; IkB signaling: inconclusive; p53ts 32C kill: 12.6µM*; Casp7 inh: -4.4%

Results for C=CCn1c(SCC(=O)Nc2ccc(C(=O)OC(C)C)cc2)nnc1-c1cccs1 ?
p53ts 39C kill: -6.8%; Luciferase inh: -12.3%; Casp1 inh: -2.9%; IkB signaling: 1.7%; p53ts 32C kill: -5.2%; Casp7 inh: 1.4%

Results for CCOc1ccc(CNC(=O)c2cc3c(=O)n(C)c4ccccc4c3s2)cc1 ?
p53ts 39C kill: 3.4%; IkB signaling: 0.8%; p53ts 32C kill: 8.6%

Screening data as filed in PubChem BioAssay.
